Test results taken from PubChem BioAssay (Tox21).
Values joined by “and” are separate entries in the source; they are usually repeats but may differ in a detail not shown here. Equal entries are not always repeated. Records with an inconclusive call do not appear. Active and inactive are the calls of the source. Unless noted, the call rests on the fitted dose curve.

Experiments:
[1] = qHTS assay to identify small molecule agonists of the vitamin D receptor (VDR) signaling pathway - cell viability counter screen (AID 743224; active means well fitted curve in the direction sought with a large enough effect in the repeat runs; an effect the other way counts as inactive or inconclusive; further: nearly all actives have a fitted effect of over 50% in size; further: potency means the concentration at half of the fitted maximal effect)
How it was run: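 VDR-bla cells, 4 h after plating, exposed to compounds for 16 h at 37C; viability then read in the same wells as CellTiter-Glo luminescence after 30 min at room temperature, following the bla FRET read.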

[2] = qHTS assay to identify small molecule antagonists of the vitamin D receptor (VDR) signaling pathway - cell viability counter screen (AID 743225; active means well fitted curve in the direction sought with a large enough effect in the repeat runs; an effect the other way counts as inactive or inconclusive; further: nearly all actives have a fitted effect of over 50% in size; further: potency means the concentration at half of the fitted maximal effect)
How it was run: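 HEK293T VDR-bla; cpd + 1a,25-(OH)2D3 3 nM final, 16 h 37C/5% CO2; B/G FRET substrate 2 h RT; then CellTiter-Glo 30 min RT, luminescence.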

[3] = qHTS assay to identify small molecule agonists of the NFkB signaling pathway (AID 1159509; active means well fitted curve in the direction sought with a large enough effect in the signal ratio in the repeat runs, not every such curve was filed as active; the % refers to the signal ratio; further: series mostly up to about 61 µM)
How it was run: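 ME-180 NFkB-bla, 2,000 cells/well, overnight plating; cpd pinned in DMSO, 5 h 37 C; B/G FRET substrate 1.5 h RT; ex 405, em 460/530 nm.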

[4] = qHTS assay to identify small molecule agonists of the NFkB signaling pathway - cell viability counter screen (AID 1159515); further: series mostly up to about 61 µM; nearly all actives have a fitted effect of over 55% in size
How it was run: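 NFkB-bla ME-180 cells, 2,000/well, plated overnight at 37 C; compound added for 5 hr at 37 C. Viability read in the same wells as the bla reporter, by CellTiter-Glo luminescence after 30 min at room temperature.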

[5] = qHTS assay to identify small molecule agonists of the endoplasmic reticulum stress response signaling pathway (AID 1159516; active means well fitted activation curve with a large enough effect in the signal ratio in the repeat runs, not every such curve was filed as active; the % refers to the signal ratio)
How it was run: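 CellSensor ESRE-bla HeLa cells, 1,500 per well, plated overnight, then exposed to compounds for 5 hr at 37 C. Beta-lactamase reporter read with LiveBLAzer B/G FRET substrate after 2 hr at room temperature, 405 nm excitation, 460 and 530 nm emission.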

[6] = qHTS assay to identify small molecule agonists of the endoplasmic reticulum stress response signaling pathway - cell viability counter screen (AID 1159517);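 further: HeLa cells carrying an ER stress response element beta-lactamase reporter; series mostly up to about 61 µM; nearly all actives have a fitted effect of over 50% in size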
How it was run: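 ESRE-bla HeLa cells, 1,500 per well, seeded overnight then treated with compounds for 5 hr at 37 C. After the beta-lactamase read, viability in the same wells is measured by CellTiter-Glo luminescence after 30 min at room temperature.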

[7] = qHTS assay to identify small molecule antagonists of the retinoid-related orphan receptor gamma (ROR-gamma) signaling pathway - cell viability counter screen (AID 1159520; active means well fitted curve in the direction sought with a large enough effect in the repeat runs; an effect the other way counts as inactive or inconclusive; further: nearly all actives have a fitted effect of over 50% in size)
How it was run: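 Tet-on ROR gamma CHO cells were given compounds for 2 hr, then doxycycline hyclate at 1 uM final, and incubated 16 hr at 37 C. Viability was measured as ATP content by CellTiter-Glo luminescence.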

[8] = target: Nuclear receptor ROR-gamma (Homo sapiens) (UniProt P51449); test: qHTS assay to identify small molecule antagonists of the retinoid-related orphan receptor gamma (ROR-gamma) signaling pathway (AID 1159521; active means well fitted curve in the direction sought with a large enough effect in the repeat runs; an effect the other way counts as inactive or inconclusive; further: nearly all actives have a fitted effect of over 50% in size; further: potency means the concentration at half of the fitted maximal effect)
How it was run: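 Cells were plated, rested 4 h at 37 C, exposed to compounds for 2 h, then given 1 uM final doxycycline hyclate to induce RORγ expression. After 16 h, ONE-Glo luminescence from the ROR response element reporter was measured.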

[9] = qHTS assay to identify small molecule agonists of the AP-1 signaling pathway - cell viability counter screen (AID 1159525); further: nearly all actives have a fitted effect of over 55% in size
How it was run: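 AP-1-bla ME-180 cells in Opti-MEM with 0.5% dialyzed FBS, compound exposure 5 h at 37 C in 15-point titration. Viability read in the same wells as ATP content by CellTiter-Glo luminescence, normalised to tetra-n-octylammonium bromide and DMSO controls.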

[10] = qHTS assay to identify small molecule agonists of the AP-1 signaling pathway (AID 1159526)

Measured: Potency

C=C1C2CCC(C2)C1(C)C (stereo unspecified)
inactive: all assays above

O=S(=O)(O)c1cc(S(=O)(=O)O)c2c(N=Nc3ccccc3)c(O)ccc2c1
not listed: [8]
inactive: all other assays above

Cc1ccc(C(=O)O)o1
inactive: all assays above

CC(C)NCC(O)COc1cccc2ccccc12 (stereo unspecified)
not listed: [10]
inactive: all other assays above

C=C(C)C(=O)OCC(CC)(COC(=O)C(=C)C)COC(=O)C(=C)C
not listed: [5]
inactive: all other assays above

CC1=CC[C@H]2C[C@@H]1C2(C)C
not listed: [6]
inactive: all other assays above

COC(=O)c1ccccc1O
inactive: all assays above

O=C(Oc1ccccc1)c1ccc(O)cc1
inactive: all assays above

CC(C)(CO)COC(=O)C(C)(C)CO
not listed: [8]
inactive: all other assays above

Clc1ccc(Cl)c(Cl)c1Cl
inactive: all assays above

CS(=O)(=O)c1ccc([C@@H](O)[C@@H](CO)NC(=O)C(Cl)Cl)cc1
not listed: [8]
inactive: all other assays above

C/C=C(C)/C=C/C=C(C)C
not listed: [8] | [10]
inactive: all other assays above

CC(C)n1c(/C=C/[C@@H](O)C[C@@H](O)CC(=O)O)c(-c2ccc(F)cc2)c2ccccc21
active: [8] 486 nM and 168 nM
not listed: [7]
inactive: all other assays above

S=c1nc[nH]c2nc[nH]c12
active: [1] 15.1 µM and 10.6 µM | [2] 4.25 µM
not listed: [6]
inactive: all other assays above

CS(=O)(=O)Nc1ccc([N+](=O)[O-])cc1Oc1ccccc1
not listed: [8]
inactive: all other assays above

C=C1CC[C@H](O)CC1=C/C=C1\CCC[C@]2(C)[C@@H]([C@H](C)/C=C/[C@H](C)C(C)C)CC[C@@H]12
inactive: [2] | [3] | [4] | [5] | [6] | [9]

CN(C)c1cccc(O)c1
not listed: [8]
inactive: all other assays above

O=[N+]([O-])c1cc(N(CCO)CCO)ccc1NCCO
not listed: [7] | [8]
inactive: all other assays above

OC1CCCC1
not listed: [5]
inactive: all other assays above
